KDM5B inh – blocks human KDM5B histone demethylase activity | KDM5B demethylase, FDH-coupled NADH fluorescence (FDH is formaldehyde dehydrogenase) | Potency, µM (doses to about 57.7 µM), most hits filed as inhibitors | AID 1347165 | 220,000 tested, 2.6% active | Q9UGL1; active = well fitted inhibition curve with a large enough effect; inconclusive = small, poorly fitted or top-dose-only effect; inactive = no such curve, though single readings can be large or run the other way; note: potency is the fitted concentration of half-maximal effect; 0% is about no effect; nearly all actives have a fitted effect of over 70% in size
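Here, H3K4me3 peptide (12.5 µM in substrate mix) is demethylated by KDM5BΔAP, 200 nM final, after 10 min compound exposure. Formaldehyde product is coupled through FDH (0.25 U/mL in mix) to NADH fluorescence; 30-min ΔRFU feeds dose-response curves.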
IP6K1 inhibitor – inhibitors of human IP6K1; Q92551; IP6K1 kinase, ADP-Glo luminescence, 2 h; hits give low values; activity change, % (series mostly up to about 58 µM); 140,000 tested, 0.81% active; in the data active = activity change below about -25%; note: % is set by controls: 0 for no effect and ±100 for the full control effect
Target sequence (Q92551 whole entry, looked up): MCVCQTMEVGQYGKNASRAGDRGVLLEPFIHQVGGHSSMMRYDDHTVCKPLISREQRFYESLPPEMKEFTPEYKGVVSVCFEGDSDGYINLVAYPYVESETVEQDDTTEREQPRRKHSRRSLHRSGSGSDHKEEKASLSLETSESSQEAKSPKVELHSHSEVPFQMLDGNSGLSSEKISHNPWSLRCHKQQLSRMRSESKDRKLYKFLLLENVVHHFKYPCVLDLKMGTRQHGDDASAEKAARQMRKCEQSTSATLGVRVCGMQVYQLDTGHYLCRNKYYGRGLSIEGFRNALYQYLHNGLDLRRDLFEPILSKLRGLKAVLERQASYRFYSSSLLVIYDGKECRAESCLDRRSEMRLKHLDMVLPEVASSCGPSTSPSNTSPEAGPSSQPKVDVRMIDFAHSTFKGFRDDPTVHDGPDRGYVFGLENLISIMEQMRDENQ
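ADP-Glo luminescence measures ADP made by human IP6K1 during a 2 h RT reaction with ATP/IP6 (mix at 1.3 mM/130 uM); top library doses 57.5 and 19.1 uM final.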
Active calls of the source: *. Hits are enriched below; roughly 2.7% of the tested compounds scored in any of these assays.

Screening COc1ccc(OCC2(C)COc3ccc(C(=O)N(C)c4ccccc4)cc3N2)cc1 (configuration not stated) returned KDM5B inh inconclusive and IP6K1 inhibitor -2.
Screening COc1ccc(-c2noc(C(=O)O)c2[C@@H](C)NC(=O)c2cccn2C)cc1 returned KDM5B inh 40µM* and IP6K1 inhibitor -7.
Cc1cccc(OCC(=O)NCc2nnc3ccc(-c4ccccc4)nn23)c1 was read as KDM5B inh inactive and IP6K1 inhibitor -7.
For CCC(=O)N1CCc2cc(Br)cc(S(=O)(=O)NCCCN(CC)Cc3ccccc3)c21 the results were KDM5B inh inactive.
For O=C(Nc1ccccc1)N1CCCC1C(=O)N1CCCC1c1nc2ccncc2[nH]1 (configuration not stated) the results were IP6K1 inhibitor -5.
COc1ccccc1-c1nnc2ccc(C(=O)NCCc3ccccc3)cn12 was read as IP6K1 inhibitor 9.
CC(NC(=O)/C(=C/c1cccc(Br)c1)NC(=O)c1ccco1)C(=O)O (configuration not stated) was read as KDM5B inh inactive.
For O=C(N/N=C/C1CC2CCC1C2)c1ccccc1[N+](=O)[O-] (configuration not stated) the results were KDM5B inh inactive.
Cc1cccc(N/N=C/c2ccc(C#N)cc2)c1 was read as KDM5B inh inactive.
Cc1ccc(-c2cc(C(=O)NCc3ccc4c(c3)OCO4)c3cnn(C)c3n2)c(C)c1 was read as IP6K1 inhibitor 11.
Screening CCN(CC)c1ccc(NC(=O)c2nccnc2N)cc1 returned KDM5B inh inactive.
For CC(=O)c1ccc(NC(=O)N[C@H]2CO[C@H]3[C@@H]2OC[C@@H]3n2nnnc2Oc2cccc(N(C)C)c2)cc1 the results were KDM5B inh inactive and IP6K1 inhibitor -24.
For CC1=NS(=O)(=O)N(Cc2ccccc2)C=C1C(=O)OCc1nc(-c2ccccc2C)no1 the results were KDM5B inh inactive and IP6K1 inhibitor 0.
For O=C1N[C@H](CC(=O)N2CCN(c3ccc(F)cc3)CC2)C(=O)Nc2ccccc21 the results were KDM5B inh inactive and IP6K1 inhibitor 4.
Screening C1C2CC3CC1CC(C2)C3NC12CC3CC(CC(C3)C1)C2 (configuration not stated) returned KDM5B inh inactive.
For Cn1cccc1CN1CCC2(CC1)CC(=O)c1ccc(Cl)cc1O2 the results were KDM5B inh inactive and IP6K1 inhibitor -1.
`O=c1cc(CN2CCN(c3ccccc3)CC2)c2cc(O)ccc2o1` gave KDM5B inh inactive.
CC(C)C(NC(=O)C1CCC1)C(=O)N1CCN(c2ccccn2)CC1 (configuration not stated) was read as KDM5B inh 22µM* and IP6K1 inhibitor 4.
For COc1cccc(-c2cc(C(=O)NCCCOC(C)C)c3cnn(C)c3n2)c1 the results were IP6K1 inhibitor 2.
`CC(=O)Nc1ccc(CN2CCC[C@H]2c2nc(-c3ccc(N4CCC(C(N)=O)CC4)nc3)no2)cc1` gave KDM5B inh inconclusive and IP6K1 inhibitor 1.
Cc1ccc(C(=O)N2CCC(Cc3ccc(CN4CCCCC4)cc3)CC2)cn1 was read as IP6K1 inhibitor 8.
`CN(C)C(=O)c1ccn2nccc2c1` gave KDM5B inh 32µM* and IP6K1 inhibitor 5.
For COc1ccc(CCN2C(=O)CN(C3CCCCCC3)C(=O)C2c2ccccc2F)cc1OC (configuration not stated) the results were KDM5B inh inactive.
For CC(=O)N1Cc2ccccc2CC2(CCCCN2CC2CCCC2)C1 (configuration not stated) the results were KDM5B inh 50µM* and IP6K1 inhibitor -3.
`Cc1noc(-c2ccc3c(c2)OCO3)c1C(=O)NCc1cc(F)cc(F)c1` gave KDM5B inh 28µM* and IP6K1 inhibitor -11.
COc1ccc(CN2Cc3[nH]cnc3C[C@H]2C(=O)NCc2ccc(Cl)cc2)c2ccccc12 was read as KDM5B inh inconclusive and IP6K1 inhibitor 1.
Screening O=C1CC2(CCN(CC3CC3)CC2)Oc2ccccc21 returned KDM5B inh 32µM* and IP6K1 inhibitor 9.
`COc1ccc(C(=O)N[C@H]2CO[C@H]3[C@@H]2OC[C@@H]3n2nnnc2Oc2ccc3c(c2)OCO3)cc1` gave KDM5B inh 35µM* and IP6K1 inhibitor 7.
Screening COc1ccc(S(=O)(=O)NCC2CCCN(Cc3ccc(-c4ccco4)cc3)C2)cc1 (configuration not stated) returned KDM5B inh 28µM* and IP6K1 inhibitor -5.
For Nc1nc2c(c(=O)[nH]1)CCN(C(=O)CC(c1ccccc1)c1ccco1)C2 (configuration not stated) the results were KDM5B inh 18µM* and IP6K1 inhibitor 16.
CC(C)(C)C(=O)Nc1cc(-c2cccnc2)nn1-c1ccccc1 was read as IP6K1 inhibitor -5.
Cn1nc(C(=O)N2CC[C@@](C)(O)[C@@H](O)C2)cc1-c1cccs1 was read as KDM5B inh inactive and IP6K1 inhibitor 12.
`CC1(C(=O)N2CCC(c3ccccc3)CC2)COCc2cnc(Nc3ccccc3)nc21` (configuration not stated) gave KDM5B inh inconclusive and IP6K1 inhibitor -2.
`Cc1ccc(C2(O)CCN(c3ncccc3C(F)(F)F)CC2)nc1` gave KDM5B inh inactive and IP6K1 inhibitor -11.
For Cc1ccc2c(C(=O)NCc3ccc(F)c(Cl)c3)cc(NC(=O)C(C)C)cc2n1 the results were KDM5B inh inconclusive and IP6K1 inhibitor 6.
CN(C)C1CCN(c2nccc(C3(c4ccccc4Cl)CCNCC3)n2)C1 (configuration not stated) was read as KDM5B inh 28µM* and IP6K1 inhibitor 3.
Screening O=C(c1nc(-c2cccnc2)c2cnccn12)N1CCOCC1 returned KDM5B inh inactive and IP6K1 inhibitor 4.
CC(C)c1nc2cc(C(=O)N3CCCC(c4ccccc4)C3)ccc2o1 (configuration not stated) was read as KDM5B inh inactive and IP6K1 inhibitor 6.
`CCc1noc(-c2cccn3c(CNC(=O)c4c(F)cccc4Cl)nnc23)n1` gave KDM5B inh 28µM* and IP6K1 inhibitor 35.
Screening CCS(=O)(=O)CCSCCS(=O)(=O)CC returned KDM5B inh inactive.
For CC(=O)Nc1cccc(C(=O)NCc2nnc3ccc(-c4ccc(C)cc4)nn23)c1 the results were KDM5B inh inconclusive and IP6K1 inhibitor 8.
Screening COCCNC(=O)c1nc(-c2ccsc2)c2ccccn12 returned KDM5B inh 40µM* and IP6K1 inhibitor -5.
`CCOC(=O)N1CCC(N[C@@H]2CC[C@@H]2NC(=O)c2ccccn2)CC1` gave KDM5B inh inconclusive and IP6K1 inhibitor 7.
Screening Cc1ccc(C(=O)N/C(=C\c2ccc(-c3ccc(Br)cc3)o2)C(=O)NC(C)(C)C)cc1 returned KDM5B inh inactive.
`CCOC(=O)CSc1ncn(-c2nc(NC)nc(N3CCCCC3)n2)n1` gave KDM5B inh inactive.
Screening CCc1nccc(CN2CCC(c3nn(C)c(=O)n3CC)CC2)n1 returned KDM5B inh 16µM* and IP6K1 inhibitor -2.
For COCCC(=O)NC(C)C(=O)N1CCN(c2ccccn2)CC1 (configuration not stated) the results were KDM5B inh 25µM* and IP6K1 inhibitor 8.
`COc1cc(-c2ccnc(-c3nnc(C)n3Cc3ccncc3)c2)ccn1` gave KDM5B inh inactive and IP6K1 inhibitor -11.
COc1ccc(CNC(=O)CSc2nnc3c4cc(-c5ccc(F)cc5)nn4ccn23)cc1 was read as KDM5B inh inactive.
`O=C(Nc1ccccc1)N1CCc2c(c3ccccc3n2CC2CC2)C1` gave KDM5B inh 32µM* and IP6K1 inhibitor -2.

High-throughput results: PubChem BioAssay, National Center for Advancing Translational Sciences (NCATS)
